According to PubChem BioAssay:
The source made the active and inactive calls. No rule for the calls is given here.

Legend:
[1] = system: Botulinum neurotoxin type F light chain protease (Clostridium botulinum); experiment: Botulinum neurotoxin type F light chain protease inhibition, multiplex microsphere flow cytometry, validation set (AID 588459); details: multiplex microsphere protease substrate cleavage assay, at 10 µM, active compounds read high
[2] = molecular target: Botulinum neurotoxin type A (Clostridium botulinum) (UniProt P0DPI0); experiment: BoNT/A light chain protease inhibitors, biochemical, multiplex microsphere flow cytometry, validation set (AID 588460); details: at 10 µM, active compounds read high
Chain of Botulinum neurotoxin type A (Clostridium botulinum) (P0DPI0 whole entry, looked up): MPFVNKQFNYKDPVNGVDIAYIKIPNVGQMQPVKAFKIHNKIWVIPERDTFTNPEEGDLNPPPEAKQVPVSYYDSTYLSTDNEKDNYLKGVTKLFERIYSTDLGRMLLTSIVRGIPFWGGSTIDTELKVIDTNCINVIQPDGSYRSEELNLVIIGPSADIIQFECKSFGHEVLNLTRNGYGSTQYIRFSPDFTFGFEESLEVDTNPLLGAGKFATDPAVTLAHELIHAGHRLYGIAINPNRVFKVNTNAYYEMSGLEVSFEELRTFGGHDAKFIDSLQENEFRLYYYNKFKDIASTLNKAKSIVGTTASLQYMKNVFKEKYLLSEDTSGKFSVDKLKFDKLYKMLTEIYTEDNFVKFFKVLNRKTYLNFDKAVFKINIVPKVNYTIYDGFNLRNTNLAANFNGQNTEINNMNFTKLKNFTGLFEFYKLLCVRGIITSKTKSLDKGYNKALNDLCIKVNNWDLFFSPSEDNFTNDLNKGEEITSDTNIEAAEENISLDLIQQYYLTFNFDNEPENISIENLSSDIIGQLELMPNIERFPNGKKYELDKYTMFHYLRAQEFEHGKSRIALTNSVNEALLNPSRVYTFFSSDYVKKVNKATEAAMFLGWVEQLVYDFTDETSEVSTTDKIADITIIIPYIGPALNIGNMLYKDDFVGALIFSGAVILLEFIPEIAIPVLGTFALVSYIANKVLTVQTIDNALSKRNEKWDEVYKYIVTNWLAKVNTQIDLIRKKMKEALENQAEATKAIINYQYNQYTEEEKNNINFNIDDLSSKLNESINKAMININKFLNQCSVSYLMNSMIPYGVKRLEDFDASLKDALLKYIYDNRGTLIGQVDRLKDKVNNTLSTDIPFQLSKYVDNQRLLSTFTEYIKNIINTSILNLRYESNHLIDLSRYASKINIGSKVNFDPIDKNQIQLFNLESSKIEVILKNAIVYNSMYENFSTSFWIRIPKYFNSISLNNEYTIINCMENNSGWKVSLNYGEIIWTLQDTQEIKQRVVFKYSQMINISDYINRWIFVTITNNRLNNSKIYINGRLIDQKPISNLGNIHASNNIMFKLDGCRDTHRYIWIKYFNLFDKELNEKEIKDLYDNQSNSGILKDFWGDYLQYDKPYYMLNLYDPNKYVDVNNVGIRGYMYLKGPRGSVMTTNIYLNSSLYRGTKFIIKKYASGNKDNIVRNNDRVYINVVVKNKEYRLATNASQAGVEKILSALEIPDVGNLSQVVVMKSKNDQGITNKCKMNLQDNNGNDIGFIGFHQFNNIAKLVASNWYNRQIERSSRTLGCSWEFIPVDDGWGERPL

[3] = molecular target: Lethal factor (Bacillus anthracis) (UniProt P15917); experiment: Lethal factor protease inhibitors, Bacillus anthracis, multiplex microsphere cleavage assay, validation set (AID 588461); details: flow cytometry, at 10 µM, active compounds read high
Chain of Lethal factor (Bacillus anthracis) (P15917 whole entry, looked up): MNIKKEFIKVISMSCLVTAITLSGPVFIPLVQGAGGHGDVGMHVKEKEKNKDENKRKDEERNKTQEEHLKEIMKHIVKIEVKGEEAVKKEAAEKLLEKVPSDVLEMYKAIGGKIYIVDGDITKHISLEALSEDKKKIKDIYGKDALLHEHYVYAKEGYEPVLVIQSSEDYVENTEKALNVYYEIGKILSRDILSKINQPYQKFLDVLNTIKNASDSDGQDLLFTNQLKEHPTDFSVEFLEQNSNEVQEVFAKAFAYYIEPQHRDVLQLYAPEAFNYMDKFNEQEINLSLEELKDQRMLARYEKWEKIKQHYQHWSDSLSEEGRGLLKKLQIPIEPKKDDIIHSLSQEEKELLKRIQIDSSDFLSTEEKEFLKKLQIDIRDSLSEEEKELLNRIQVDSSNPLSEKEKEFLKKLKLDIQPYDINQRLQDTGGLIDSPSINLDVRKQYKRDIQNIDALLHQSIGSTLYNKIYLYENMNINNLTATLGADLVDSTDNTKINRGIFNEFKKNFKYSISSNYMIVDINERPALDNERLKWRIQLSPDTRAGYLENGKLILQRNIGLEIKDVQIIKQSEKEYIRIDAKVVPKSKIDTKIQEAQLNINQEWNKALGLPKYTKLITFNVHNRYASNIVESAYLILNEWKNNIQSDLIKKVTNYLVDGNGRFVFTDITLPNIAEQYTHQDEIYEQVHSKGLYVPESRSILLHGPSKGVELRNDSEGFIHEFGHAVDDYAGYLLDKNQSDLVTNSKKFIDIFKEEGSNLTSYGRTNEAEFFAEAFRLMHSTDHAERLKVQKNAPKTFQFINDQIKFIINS

Measured: inhibition

CC(=O)NCCCC(=O)NC(CCC(=O)OCc1ccccc1)C(=O)OCc1ccccc1 (stereo not given)
inactive: [1] -1% | [2] -1.4% | [3] -8.6%

COc1ccc(C2C3C(C)=NN=C3CC(C)(O)C2C(C)=O)cc1 (stereo not given)
inactive: [1] -2% | [2] -0.6% | [3] 4%

O=C1NCC2=C1C(c1ccccc1)Nc1ccccc1N2 (stereo not given)
inactive: [1] 2.4% | [2] 0.1% | [3] -4.9%

CCNC(=S)Nc1ccc(OC(F)(F)F)cc1
inactive: [1] 2.2% | [2] 2.8% | [3] 3%

COC(=O)c1ccc(COc2ccc3c(C)c(C)c(=O)oc3c2C)o1
inactive: [1] 1.9% | [2] -0.8% | [3] 0.2%

CC(=O)[C@@]1(O)CC[C@H]2[C@@H]3C[C@H](C)C4=CC(=O)CC[C@]4(C)[C@H]3CC[C@@]21C
inactive: [1] -1.7% | [2] -2.5% | [3] -5.5%

CCCCOn1c(C)c(C(C)=O)c2c3no[n+]([O-])c3ccc21
inactive: [1] 1.9% | [2] 0.2% | [3] -1.9%

CC1(C)Cc2nc3oc4c(NCc5ccccc5)ncnc4c3cc2CO1
inactive: [1] 0.7% | [2] 0.2% | [3] 2.2%

Cc1ccc2c(c1)c(C)cc(=O)n2CCC(=O)O
inactive: [1] 0.8% | [2] -0.2% | [3] 1.1%

CC1=CC2(O)OCCN(CCO)C2=CC1=O (stereo not given)
inactive: [1] -1.5% | [2] -1% | [3] 2.5%

Cc1ccccc1C(=O)NNc1ncnc2c1cnn2C
inactive: [1] 3.1% | [2] -0.7% | [3] 1.7%

Clc1ccc(CCNc2ncnc3nc[nH]c23)cc1
inactive: [1] 4.5% | [2] 0.1% | [3] -3.1%

CCN1CCN(C(=S)c2ccc(OC)cc2)CC1
inactive: [1] 2.2% | [2] -0.9% | [3] 11.9%

Cc1ccc2[nH]c(=O)c(Cc3ccccc3)c(O)c2c1
inactive: [1] 0.6% | [2] -0.4% | [3] 2.6%

COc1cccc(OCC(O)CO)c1 (stereo not given)
inactive: [1] -1.4% | [2] -1.1% | [3] -9.1%

Cc1ccc(O)c(CCc2ccccc2)n1
inactive: [1] 1.3% | [2] 0.5% | [3] -5.5%

Cc1ccc2nc(NC3=NC(CC(=O)O)C(=O)N3)nc(C)c2c1 (stereo not given)
inactive: [1] -1.7% | [2] -1% | [3] -4.8%

Cc1nc(C)c(C)nc1C
inactive: [1] -1.1% | [2] -0.9% | [3] -9.1%

COc1ccc(CC(=O)Nc2cccc(C(=O)Nc3ccccc3C(=O)O)c2)cc1OC
inactive: [1] -5.3% | [2] -3.3% | [3] 1.8%

COc1ccc(-c2c(NC(=O)c3ccco3)n(C)c3ccccc3c2=O)cc1
inactive: [1] 1.5% | [2] 0.4% | [3] -0.7%

COc1ccc2[nH]c(=O)c(CNC3CCCCC3)cc2c1
inactive: [1] -1.7% | [2] 0.9% | [3] -0.1%

CC(C)(C)OC(=O)NCCC(=O)Oc1ccc2ccc(=O)oc2c1
inactive: [1] -1.5% | [2] -0.8% | [3] 0.5%

Cc1cc(C(C)(C)C)cc(C)c1CC1=NCCN1
inactive: [1] 1.3% | [2] 1.2% | [3] 1.8%

O=c1[nH]c(=O)n([C@H]2C[C@H](O)[C@@H](CO)O2)cc1C(F)(F)F
inactive: [1] -1% | [2] 0% | [3] 3.3%

COCCOC(=O)c1c(C)oc2ccc(OCc3cc(C(=O)OC)oc3C)cc12
inactive: [1] -0.6% | [2] -0.8% | [3] 1.6%

CN(C)CCN(Cc1cccs1)c1ccccn1
inactive: [1] 2.5% | [2] -0.3% | [3] -1.6%

Cc1ccc2c(c1)c1c(n2C)C(=O)CCC1
inactive: [1] -1.5% | [2] -1% | [3] 3.3%

COC(=O)c1[nH]c2ccccc2c1NC(=O)CN1CCN(C/C=C/c2ccccc2)CC1
inactive: [1] -2.6% | [2] -1.4% | [3] -4.7%

COc1ccccc1/C=C/C(=O)c1c2c(c(C)[nH]c1=O)CCCC2
inactive: [1] -1.3% | [2] 0.5% | [3] -5.8%

CN(Cc1ccccc1)CC(O)COc1ccc(CNCc2cccnc2)cc1 (stereo not given)
inactive: [1] -3.8% | [2] 0.2% | [3] -5.3%
